Common to all, as to assay: DAPPL (digital affinity profiling via proximity ligation, sequencing); 10 mM Tris-HCl pH 7.5, 50 mM NaCl, 1 mM DTT, 4% glycerol, room temperature, 30 min; GST-TFs on glutathione beads, 16-mer random dsDNA library, 0.1% formaldehyde crosslink after washing; high values mean tight binding
One assay concerns the target T1, FLI1 (Homo sapiens, UniProt Q01543 1-452).
T1 sequence: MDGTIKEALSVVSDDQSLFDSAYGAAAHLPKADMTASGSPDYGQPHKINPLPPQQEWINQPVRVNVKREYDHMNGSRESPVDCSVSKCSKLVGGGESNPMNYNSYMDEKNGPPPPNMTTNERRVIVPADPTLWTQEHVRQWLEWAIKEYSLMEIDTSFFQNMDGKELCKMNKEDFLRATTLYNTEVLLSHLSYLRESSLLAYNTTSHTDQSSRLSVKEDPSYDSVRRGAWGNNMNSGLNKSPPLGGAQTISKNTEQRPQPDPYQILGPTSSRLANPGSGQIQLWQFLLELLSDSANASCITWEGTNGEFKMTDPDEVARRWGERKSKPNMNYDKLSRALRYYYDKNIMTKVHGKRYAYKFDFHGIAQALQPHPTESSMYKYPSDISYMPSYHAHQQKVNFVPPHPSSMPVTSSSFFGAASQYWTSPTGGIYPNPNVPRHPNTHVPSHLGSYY
The settings on record: protein: recombinant; tags: N-terminal GST; dsDNA, one strand shown. A digest of the protocol: (§1)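 Beads coated with glutathione captured GST-fused human transcription factors that had been expressed in yeast, and the factors were then given DNA barcodes and pooled with a tag-only sample. The pools were incubated with 200 nmole of a random double-stranded 16-mer DNA library in Tris/NaCl/DTT/glycerol buffer for 30 min at room temperature, washed, crosslinked with 0.1% formaldehyde and proximity-ligated with BsaI/T4 ligase at 37 °C for 1 h. PCR amplification and Illumina NextSeq500 sequencing came last. Binding signal is each hexamer's read frequency for a factor divided by its frequency for the tag-only sample.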

In another assay the target is T2, GABPA (Homo sapiens, UniProt Q06546 1-454).
T2 sequence: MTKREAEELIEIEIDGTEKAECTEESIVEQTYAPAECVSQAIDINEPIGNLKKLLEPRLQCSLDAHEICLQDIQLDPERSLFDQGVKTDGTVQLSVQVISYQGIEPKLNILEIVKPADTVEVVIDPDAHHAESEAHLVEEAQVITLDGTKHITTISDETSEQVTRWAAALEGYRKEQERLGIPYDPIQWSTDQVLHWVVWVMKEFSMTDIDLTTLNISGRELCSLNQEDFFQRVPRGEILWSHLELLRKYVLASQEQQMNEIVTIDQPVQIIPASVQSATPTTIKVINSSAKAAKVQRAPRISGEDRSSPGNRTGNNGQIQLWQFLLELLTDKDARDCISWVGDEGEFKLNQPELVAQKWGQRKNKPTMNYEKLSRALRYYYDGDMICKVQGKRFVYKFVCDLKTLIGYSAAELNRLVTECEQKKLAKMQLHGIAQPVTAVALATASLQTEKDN
The following applies: protein: recombinant; tags: N-terminal GST; dsDNA, one strand shown. The procedure, abridged:
as §1

The next assay addresses T3, ERG (Homo sapiens, UniProt P11308 1-479).
T3 sequence: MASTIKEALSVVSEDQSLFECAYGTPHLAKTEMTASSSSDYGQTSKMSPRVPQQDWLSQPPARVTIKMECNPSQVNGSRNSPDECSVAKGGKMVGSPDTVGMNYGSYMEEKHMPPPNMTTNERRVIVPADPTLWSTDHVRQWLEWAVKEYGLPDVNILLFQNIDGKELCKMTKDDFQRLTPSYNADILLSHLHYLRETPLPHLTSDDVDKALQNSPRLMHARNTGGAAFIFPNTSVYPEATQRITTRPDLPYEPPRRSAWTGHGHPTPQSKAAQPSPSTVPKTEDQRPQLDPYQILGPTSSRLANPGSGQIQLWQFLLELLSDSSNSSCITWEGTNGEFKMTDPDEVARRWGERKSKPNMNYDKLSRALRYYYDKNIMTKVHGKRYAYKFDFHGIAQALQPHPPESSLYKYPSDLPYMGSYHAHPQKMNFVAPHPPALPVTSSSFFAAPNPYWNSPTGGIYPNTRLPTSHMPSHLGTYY
The following applies: protein: recombinant; tags: N-terminal GST; dsDNA, one strand shown. A digest of the protocol: as §1

Another assay deals with ELF1 (Homo sapiens, UniProt P32519 1-619). The following applies: protein: recombinant; tags: N-terminal GST; dsDNA, one strand shown. A digest of the protocol: as §1
Chain of ELF1 (P32519 whole entry): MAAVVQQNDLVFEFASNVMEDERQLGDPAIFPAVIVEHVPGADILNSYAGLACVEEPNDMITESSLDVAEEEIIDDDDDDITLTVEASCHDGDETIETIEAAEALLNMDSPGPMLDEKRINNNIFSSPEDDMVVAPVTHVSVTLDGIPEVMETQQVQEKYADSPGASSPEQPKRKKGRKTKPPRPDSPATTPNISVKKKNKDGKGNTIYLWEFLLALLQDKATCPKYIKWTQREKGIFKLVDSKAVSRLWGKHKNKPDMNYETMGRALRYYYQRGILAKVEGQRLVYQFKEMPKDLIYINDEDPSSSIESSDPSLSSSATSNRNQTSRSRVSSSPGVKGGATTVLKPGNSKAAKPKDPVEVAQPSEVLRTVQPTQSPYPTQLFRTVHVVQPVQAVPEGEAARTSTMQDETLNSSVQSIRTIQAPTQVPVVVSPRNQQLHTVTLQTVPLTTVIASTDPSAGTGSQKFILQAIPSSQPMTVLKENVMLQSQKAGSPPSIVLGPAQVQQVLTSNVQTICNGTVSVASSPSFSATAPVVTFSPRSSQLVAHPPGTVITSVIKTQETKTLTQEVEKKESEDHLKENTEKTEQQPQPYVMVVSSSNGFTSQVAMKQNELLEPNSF
The target in another assay is T4, EHF (Homo sapiens, UniProt Q9NZC4 1-300).
T4 sequence: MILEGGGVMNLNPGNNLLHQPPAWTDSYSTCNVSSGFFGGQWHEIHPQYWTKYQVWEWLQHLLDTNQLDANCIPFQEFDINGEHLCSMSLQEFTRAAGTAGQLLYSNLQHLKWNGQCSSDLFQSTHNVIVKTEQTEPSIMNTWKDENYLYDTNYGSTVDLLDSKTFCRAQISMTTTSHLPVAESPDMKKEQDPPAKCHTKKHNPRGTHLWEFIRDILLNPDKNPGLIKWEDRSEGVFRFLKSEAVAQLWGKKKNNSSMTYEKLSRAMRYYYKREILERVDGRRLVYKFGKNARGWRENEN
The following applies: protein: recombinant; tags: N-terminal GST; dsDNA, one strand shown. A digest of the protocol: as §1

The target of the next assay is SPI1 (Homo sapiens, UniProt P17947 1-270). The settings on record: protein: recombinant; tags: N-terminal GST; dsDNA, one strand shown. A digest of the protocol:
as §1

The next assay has as its target SPIB (Homo sapiens, UniProt Q01892 1-262). The settings on record: protein: recombinant; tags: N-terminal GST; dsDNA, one strand shown. The procedure, abridged:
as §1

Another assay addresses T5, ELK3 (Homo sapiens, UniProt P41970 1-407).
T5 sequence: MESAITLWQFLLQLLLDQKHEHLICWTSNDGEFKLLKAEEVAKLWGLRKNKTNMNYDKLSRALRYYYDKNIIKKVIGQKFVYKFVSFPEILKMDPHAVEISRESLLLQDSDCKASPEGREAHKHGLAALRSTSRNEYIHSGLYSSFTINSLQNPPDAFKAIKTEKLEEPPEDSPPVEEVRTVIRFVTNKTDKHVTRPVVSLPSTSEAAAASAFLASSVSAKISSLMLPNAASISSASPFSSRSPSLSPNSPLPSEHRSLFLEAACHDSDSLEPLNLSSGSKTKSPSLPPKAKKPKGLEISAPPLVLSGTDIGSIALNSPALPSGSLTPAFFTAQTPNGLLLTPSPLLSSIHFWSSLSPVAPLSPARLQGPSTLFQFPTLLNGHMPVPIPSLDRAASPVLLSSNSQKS
The following applies: protein: recombinant; tags: N-terminal GST; dsDNA, one strand shown. A digest of the protocol: as §1

A further assay concerns the target T6, FEV (Homo sapiens, UniProt Q99581 1-238).
T6 sequence: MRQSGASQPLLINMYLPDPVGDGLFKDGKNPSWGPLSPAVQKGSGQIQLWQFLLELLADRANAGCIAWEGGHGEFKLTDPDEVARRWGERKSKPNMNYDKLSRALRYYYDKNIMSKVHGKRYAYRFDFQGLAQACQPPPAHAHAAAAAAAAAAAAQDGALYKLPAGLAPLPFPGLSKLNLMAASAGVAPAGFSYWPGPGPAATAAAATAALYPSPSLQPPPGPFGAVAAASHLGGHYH
The following applies: protein: recombinant; tags: N-terminal GST; dsDNA, one strand shown. A digest of the protocol:
as §1

The next assay deals with ETV5 (Homo sapiens, UniProt P41161 1-510). The settings on record: protein: recombinant; tags: N-terminal GST; dsDNA, one strand shown. The procedure, abridged: as §1
Chain of ETV5 (P41161 whole entry): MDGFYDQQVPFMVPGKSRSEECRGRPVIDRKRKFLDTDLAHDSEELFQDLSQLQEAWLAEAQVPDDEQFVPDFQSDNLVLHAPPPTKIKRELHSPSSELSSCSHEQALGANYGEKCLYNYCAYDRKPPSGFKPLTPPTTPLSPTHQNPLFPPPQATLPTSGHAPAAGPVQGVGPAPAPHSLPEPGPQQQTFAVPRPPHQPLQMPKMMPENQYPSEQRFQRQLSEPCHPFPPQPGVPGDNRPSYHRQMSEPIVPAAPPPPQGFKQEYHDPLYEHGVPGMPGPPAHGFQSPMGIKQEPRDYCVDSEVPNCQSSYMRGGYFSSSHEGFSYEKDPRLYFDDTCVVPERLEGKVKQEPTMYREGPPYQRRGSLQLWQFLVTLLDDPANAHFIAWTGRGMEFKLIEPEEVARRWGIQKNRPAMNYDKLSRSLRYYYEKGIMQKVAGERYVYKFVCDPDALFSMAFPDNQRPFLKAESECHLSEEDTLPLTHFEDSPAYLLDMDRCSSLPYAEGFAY
The target in another assay is HSF1 (Homo sapiens, UniProt Q00613 1-529). The following applies: protein: recombinant; tags: N-terminal GST; chain copies: 3; dsDNA, one strand shown. A digest of the protocol: as §1
Chain of HSF1 (Q00613 whole entry): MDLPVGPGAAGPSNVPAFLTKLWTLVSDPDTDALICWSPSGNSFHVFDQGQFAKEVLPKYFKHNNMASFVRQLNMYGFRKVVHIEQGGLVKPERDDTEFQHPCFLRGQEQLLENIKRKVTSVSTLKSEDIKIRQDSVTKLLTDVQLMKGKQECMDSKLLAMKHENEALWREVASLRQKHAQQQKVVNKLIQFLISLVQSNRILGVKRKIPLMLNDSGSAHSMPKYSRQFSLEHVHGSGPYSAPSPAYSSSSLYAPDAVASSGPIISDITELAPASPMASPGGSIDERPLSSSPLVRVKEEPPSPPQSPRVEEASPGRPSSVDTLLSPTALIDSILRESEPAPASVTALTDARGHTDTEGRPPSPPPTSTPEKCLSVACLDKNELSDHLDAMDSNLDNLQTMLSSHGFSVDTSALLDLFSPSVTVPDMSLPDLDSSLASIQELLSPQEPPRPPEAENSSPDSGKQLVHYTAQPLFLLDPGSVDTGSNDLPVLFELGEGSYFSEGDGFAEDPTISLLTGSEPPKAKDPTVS
A further assay addresses T7, SPIC (Homo sapiens, UniProt Q8N5J4 1-248).
T7 sequence: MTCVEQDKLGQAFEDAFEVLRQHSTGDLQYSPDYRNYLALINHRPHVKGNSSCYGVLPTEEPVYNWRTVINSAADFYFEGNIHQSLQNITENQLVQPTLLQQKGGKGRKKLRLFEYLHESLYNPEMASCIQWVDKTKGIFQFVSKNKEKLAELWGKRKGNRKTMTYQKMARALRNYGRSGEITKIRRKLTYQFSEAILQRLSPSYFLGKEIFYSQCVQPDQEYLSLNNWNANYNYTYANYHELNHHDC
The settings on record: protein: recombinant; tags: N-terminal GST; dsDNA, one strand shown. The procedure, abridged:
as §1

The next assay deals with ELF4 (Homo sapiens, UniProt Q99607 1-663). The settings on record: protein: recombinant; tags: N-terminal GST; dsDNA, one strand shown. The procedure, abridged:
as §1

The target of another assay is T8, ELK4 (Homo sapiens, UniProt P28324-2 1-405).
T8 sequence: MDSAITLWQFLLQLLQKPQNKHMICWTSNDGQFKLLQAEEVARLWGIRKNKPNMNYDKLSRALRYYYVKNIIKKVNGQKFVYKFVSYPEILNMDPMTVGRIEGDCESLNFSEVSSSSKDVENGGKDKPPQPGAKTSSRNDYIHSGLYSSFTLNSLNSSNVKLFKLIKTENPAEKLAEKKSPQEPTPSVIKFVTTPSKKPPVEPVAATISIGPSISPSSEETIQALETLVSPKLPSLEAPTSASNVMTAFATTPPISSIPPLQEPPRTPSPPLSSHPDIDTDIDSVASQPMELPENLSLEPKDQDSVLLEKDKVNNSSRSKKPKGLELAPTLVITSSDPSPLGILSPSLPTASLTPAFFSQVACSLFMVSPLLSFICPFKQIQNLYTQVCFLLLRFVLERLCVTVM
The settings on record: protein: recombinant; tags: N-terminal GST; dsDNA, one strand shown. The procedure, abridged:
as §1

The next assay deals with T9, ETV2 (Homo sapiens, UniProt O00321 1-342).
T9 sequence: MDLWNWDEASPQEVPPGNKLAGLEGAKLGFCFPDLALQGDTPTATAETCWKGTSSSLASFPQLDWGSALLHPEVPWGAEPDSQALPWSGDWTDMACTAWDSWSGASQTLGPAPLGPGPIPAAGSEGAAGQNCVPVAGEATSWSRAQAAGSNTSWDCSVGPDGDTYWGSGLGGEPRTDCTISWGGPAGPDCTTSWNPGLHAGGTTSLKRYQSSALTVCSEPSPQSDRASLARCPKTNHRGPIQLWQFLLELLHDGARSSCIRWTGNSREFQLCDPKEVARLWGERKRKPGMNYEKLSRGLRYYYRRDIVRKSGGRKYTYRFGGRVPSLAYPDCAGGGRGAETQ
The settings on record: protein: recombinant; tags: N-terminal GST; dsDNA, one strand shown. A digest of the protocol:
as §1

Another assay concerns the target T10, ELF3 (Homo sapiens, UniProt P78545 1-371).
T10 sequence: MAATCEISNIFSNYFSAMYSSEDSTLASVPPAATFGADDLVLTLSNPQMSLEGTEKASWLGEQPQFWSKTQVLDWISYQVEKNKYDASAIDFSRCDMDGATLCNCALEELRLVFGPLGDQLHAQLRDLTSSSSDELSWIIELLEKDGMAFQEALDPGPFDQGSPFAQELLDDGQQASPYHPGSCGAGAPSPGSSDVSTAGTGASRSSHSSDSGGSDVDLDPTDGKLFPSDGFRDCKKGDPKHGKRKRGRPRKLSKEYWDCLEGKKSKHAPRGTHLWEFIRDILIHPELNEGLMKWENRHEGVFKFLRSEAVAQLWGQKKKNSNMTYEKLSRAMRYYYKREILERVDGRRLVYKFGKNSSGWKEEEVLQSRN
The following applies: protein: recombinant; tags: N-terminal GST; dsDNA, one strand shown. The procedure, abridged: as §1

A further assay has as its target ETV1 (Homo sapiens, UniProt P50549 1-477). The following applies: protein: recombinant; tags: N-terminal GST; dsDNA, one strand shown. A digest of the protocol: as §1

Chain of ELF4 (Q99607 whole entry): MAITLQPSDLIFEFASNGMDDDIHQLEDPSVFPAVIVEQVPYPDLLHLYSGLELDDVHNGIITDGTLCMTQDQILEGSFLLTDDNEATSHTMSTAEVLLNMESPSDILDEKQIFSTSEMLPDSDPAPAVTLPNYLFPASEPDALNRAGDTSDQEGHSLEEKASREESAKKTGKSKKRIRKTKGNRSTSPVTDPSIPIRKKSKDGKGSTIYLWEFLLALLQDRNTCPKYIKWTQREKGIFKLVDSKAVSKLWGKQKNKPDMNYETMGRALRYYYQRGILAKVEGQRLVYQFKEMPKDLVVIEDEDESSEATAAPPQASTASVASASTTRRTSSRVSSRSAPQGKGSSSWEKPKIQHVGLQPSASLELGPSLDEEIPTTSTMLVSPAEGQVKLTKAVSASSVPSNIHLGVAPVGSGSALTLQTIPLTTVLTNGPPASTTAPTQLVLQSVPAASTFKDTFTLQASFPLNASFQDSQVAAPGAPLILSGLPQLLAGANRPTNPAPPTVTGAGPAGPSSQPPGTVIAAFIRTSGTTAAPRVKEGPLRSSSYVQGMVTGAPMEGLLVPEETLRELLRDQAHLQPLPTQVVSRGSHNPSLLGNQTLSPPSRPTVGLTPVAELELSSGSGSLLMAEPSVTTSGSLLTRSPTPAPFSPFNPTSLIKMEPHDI
Chain of SPIB (Q01892 whole entry): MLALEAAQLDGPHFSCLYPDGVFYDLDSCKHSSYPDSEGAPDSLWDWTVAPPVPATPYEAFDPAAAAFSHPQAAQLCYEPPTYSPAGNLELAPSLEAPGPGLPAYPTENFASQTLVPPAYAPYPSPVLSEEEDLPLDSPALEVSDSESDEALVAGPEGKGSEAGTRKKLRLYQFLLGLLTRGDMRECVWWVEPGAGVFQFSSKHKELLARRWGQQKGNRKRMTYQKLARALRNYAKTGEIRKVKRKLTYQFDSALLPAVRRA
Chain of ETV1 (P50549 whole entry): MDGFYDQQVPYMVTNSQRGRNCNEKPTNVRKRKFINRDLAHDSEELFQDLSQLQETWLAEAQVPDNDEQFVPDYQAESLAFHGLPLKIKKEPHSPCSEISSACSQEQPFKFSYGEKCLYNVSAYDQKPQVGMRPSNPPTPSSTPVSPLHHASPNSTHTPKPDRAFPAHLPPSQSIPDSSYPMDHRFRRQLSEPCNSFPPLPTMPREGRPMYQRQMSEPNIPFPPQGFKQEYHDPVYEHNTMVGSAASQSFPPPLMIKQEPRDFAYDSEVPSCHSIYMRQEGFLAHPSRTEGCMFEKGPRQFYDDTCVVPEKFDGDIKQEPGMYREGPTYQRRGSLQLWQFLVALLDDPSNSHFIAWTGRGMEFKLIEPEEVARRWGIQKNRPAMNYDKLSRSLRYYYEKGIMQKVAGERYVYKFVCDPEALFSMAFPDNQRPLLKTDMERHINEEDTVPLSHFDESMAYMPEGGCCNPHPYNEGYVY

For GTTCCA, the binding signal with FLI1 was 1.12 fold enrichment (6-mer frequency, TF over GST control); with GABPA it was 1.03 fold enrichment (6-mer frequency, TF over GST control); with ERG, 1.01 fold enrichment (6-mer frequency, TF over GST control); with ELF1, 1.11 fold enrichment (6-mer frequency, TF over GST control); with EHF it was 1 fold enrichment (6-mer frequency, TF over GST control); in the assay with SPI1 it was 1.03 fold enrichment (6-mer frequency, TF over GST control). Also, the binding signal with SPIB is 1.1 fold enrichment (6-mer frequency, TF over GST control); with ELK3, 1.08 fold enrichment (6-mer frequency, TF over GST control); with FEV, 1.01 fold enrichment (6-mer frequency, TF over GST control); with ETV5 it was 1.05 fold enrichment (6-mer frequency, TF over GST control); with HSF1 it was 1.79 fold enrichment (6-mer frequency, TF over GST control); in the assay with SPIC it was 1.21 fold enrichment (6-mer frequency, TF over GST control). The binding signal in the assay with ELF4 was 1.13 fold enrichment (6-mer frequency, TF over GST control); in the assay with ELK4, 1.14 fold enrichment (6-mer frequency, TF over GST control); with ETV2, 1.06 fold enrichment (6-mer frequency, TF over GST control); with ELF3 it was 1.12 fold enrichment (6-mer frequency, TF over GST control); with ETV1 it was 1.06 fold enrichment (6-mer frequency, TF over GST control).

Values taken from paper PMC7862700, “An all-to-all approach to the identification of sequence-specific readers for epigenetic DNA modifications on cytosine”.
